The supplement of paper PMC12494721
Counter-ions that a name gives are not always drawn.

Tests used:
Conditions in all cases: incubation time: 27 h, anaerobic, 37 °C;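 for the amine columns active = adjusted P below 0.05 in both replicates with a change the same way and a mean fold change under 0.8 or over 1.25; inactive = the rest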
[1] = tested on: Clostridium sporogenes DSM 1664; test: growth (OD595) fold change vs plate DMSO controls (fold change (ratio)); higher = more growth
How it was run: (§1)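 The reported measure is growth: the fold change against the median of DMSO controls on the plate. Absorbance at 595 nm from anaerobic 96-well mGAM cultures grown for 27 h at 37 °C was blank-subtracted, corrected for background with 20 µM compound solutions in water, and converted to OD with a calibration factor of 5. Fold changes above 1.5 appear as NA, and values are the mean of 2 biological replicates.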

Escherichia coli IAI1 [2] = test: as above
How it was run: as §1

[3] = tested on: Klebsiella aerogenes DSM 30053; test: as above
How it was run: as §1

[4] = tested on: Ruminococcus gnavus DSM 108212; test: as above
How it was run: as §1

[5] = tested on: Klebsiella aerogenes DSM 30053; test: fold change of Histamine concentration vs plate DMSO controls (fold change (ratio)); higher = more amine produced, active = hit call of the paper (significant change in both replicates, either direction)
How it was run: (§2)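 Anaerobic mGAM cultures of four gut bacterial strains were grown at 37 °C for 27 h in 80 µL wells, starting at OD 0.1 before 1:1 dilution. Compounds were at 20 µM final (sweeteners 50 µM). Whole cultures were extracted with cold acetonitrile/methanol containing 0.1% formic acid and centrifuged. Amines were quantified by LC–triple-quadrupole MS (dynamic MRM) against external calibration curves and drift-corrected within batch. Each value is the fold change versus plate DMSO controls, averaged over 2 biological replicates.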

[6] = tested on: Clostridium sporogenes DSM 1664; test: fold change of Tryptamine concentration vs plate DMSO controls (fold change (ratio)); higher = more amine produced, active = hit call of the paper (significant change in both replicates, either direction)
How it was run: as §2

[7] = tested on: Ruminococcus gnavus DSM 108212; test: as above
How it was run: as §2

Escherichia coli IAI1 [8] = test: fold change of Putrescine concentration vs plate DMSO controls (fold change (ratio)); higher = more amine produced, active = hit call of the paper (significant change in both replicates, either direction)
How it was run: as §2

[9] = tested on: Klebsiella aerogenes DSM 30053; test: as above
How it was run: as §2

Escherichia coli IAI1 [10] = test: fold change of Cadaverine concentration vs plate DMSO controls (fold change (ratio)); higher = more amine produced, active = hit call of the paper (significant change in both replicates, either direction)
How it was run: as §2

[11] = tested on: Klebsiella aerogenes DSM 30053; test: as above
How it was run: as §2

[12] = tested on: Ruminococcus gnavus DSM 108212; test: fold change of 2-Phenylethylamine concentration vs plate DMSO controls (fold change (ratio)); higher = more amine produced, active = hit call of the paper (significant change in both replicates, either direction)
How it was run: as §2

Row | SMILES | growth [1] | growth (Escherichia coli IAI1 [2]) | growth [3] | growth [4] | fold change of Histamine concentration [5] | fold change of Tryptamine concentration [6] | fold change of Tryptamine concentration [7] | fold change of Putrescine concentration (Escherichia coli IAI1 [8]) | fold change of Putrescine concentration [9] | fold change of Cadaverine concentration (Escherichia coli IAI1 [10]) | fold change of Cadaverine concentration [11] | fold change of 2-Phenylethylamine concentration [12]
1 | Nc1nc2[nH]cnc2c(=S)[nH]1 [Tioguanine] (20 µM) | 1.3 | 0.969 | 1.09 | 0.899 | 1 (inactive) | 1.03 (inactive) | 1.01 (inactive) | 0.623 (active) | 0.987 (inactive) | 0.871 (inactive) | 0.998 (inactive) | 0.998 (inactive)
2 | CO/N=C1\CN(c2nc3c(cc2F)c(=O)c(C(=O)O)cn3C2CC2)CC1CN (stereo not given) [Gemifloxacin mesylate] (20 µM) | 0.00381 | 0.0388 | 0.126 | 0.376 | 0.0873 (active) | 0.0398 (active) | 0.148 (active) | 0.735 (inactive) | 0.66 (inactive) | 0.223 (active) | 0.992 (inactive) | 0.159 (active)
3 | O=C1NS(=O)(=O)c2ccccc21 [Saccharin] (50 µM) | 0.975 | 1.02 | 0.976 | 1.11 | 1.01 (inactive) | 1.02 (inactive) | 1 (inactive) | 1.05 (inactive) | 1.01 (inactive) | 1.06 (inactive) | 0.996 (inactive) | 1.02 (inactive)
4 | OCc1cc(C(O)CNCCCCCCOCCCCc2ccccc2)ccc1O (stereo not given) [Salmeterol] (20 µM) | 1.17 | 1.02 | 1 | 0.975 | 1.04 (inactive) | 1.04 (inactive) | 0.936 (inactive) | 1.07 (inactive) | 0.975 (inactive) | 1.02 (inactive) | 0.986 (inactive) | 0.981 (inactive)
5 | Cc1ccc(S(=O)(=O)NC(=O)NN2CC3CCCC3C2)cc1 (stereo not given) [Gliclazide] (20 µM) | 1.15 | 1.06 | 0.986 | 0.999 | 1.04 (inactive) | 1.06 (inactive) | 1.12 (inactive) | 0.995 (inactive) | 1 (inactive) | 0.883 (inactive) | 1 (inactive) | 1.12 (inactive)
6 | C#C[C@]1(O)CC[C@H]2[C@@H]3CCC4=C(CCC(=O)C4)[C@H]3CC[C@@]21C [Norethynodrel] (20 µM) | 0.978 | 1.04 | 1 | 1.02 | 1.03 (inactive) | 0.936 (inactive) | 1.03 (inactive) | 1.04 (inactive) | 1.03 (inactive) | 0.979 (inactive) | 1.01 (inactive) | 0.989 (inactive)
7 | Clc1ccc(CCC(Cn2ccnc2)Sc2c(Cl)cccc2Cl)cc1 (stereo not given) [Butoconazole nitrate] (20 µM) | 1.12 | 1.02 | 0.995 | 0.621 | 1.01 (inactive) | 1.07 (inactive) | 0.514 (active) | 0.997 (inactive) | 0.992 (inactive) | 0.995 (inactive) | 0.989 (inactive) | 0.623 (active)
8 | C/C(=C\C(=O)OCCCCCCCCC(=O)O)C[C@@H]1OC[C@H](C[C@@H]2O[C@H]2[C@@H](C)[C@H](C)O)[C@@H](O)[C@H]1O [Mupirocin] (20 µM) | 0.909 | 0.423 | 0.631 | 0.934 | 0.384 (active) | 0.968 (inactive) | 1.04 (inactive) | 0.182 (active) | 0.7 (active) | 0.209 (active) | 0.763 (active) | 0.957 (inactive)
9 | Cc1[nH]c(=O)c(C#N)cc1-c1ccncc1 [Milrinone] (20 µM) | 1.08 | 1.05 | 0.987 | 0.92 | 1.09 (inactive) | 0.997 (inactive) | 1.03 (inactive) | 1.02 (inactive) | 1.07 (inactive) | 0.924 (inactive) | 1.03 (inactive) | 0.996 (inactive)
10 | Nc1ncnc2c1ncn2[C@@H]1O[C@H](COP(=O)(O)O)[C@@H](O)[C@H]1O [5'-Adenylic acid] (50 µM) | 0.902 | 0.983 | 1.04 | 1.03 | 0.938 (inactive) | 0.951 (inactive) | 1.01 (inactive) | 1.01 (inactive) | 1.03 (inactive) | 0.905 (inactive) | 1 (inactive) | 0.989 (inactive)
11 | c1ccc2c(c1)-c1cccc3c1c-2cc1ccccc13 [Benzo[b]fluoranthene] (20 µM) | 1.08 | 0.997 | 1.04 | 1 | 0.993 (inactive) | 1.03 (inactive) | 1.02 (inactive) | 1 (inactive) | 1.02 (inactive) | 1.03 (inactive) | 1.01 (inactive) | 1.04 (inactive)
12 | COC(=O)C1=C(C)NC(C)=C(C(=O)OC(C)C)C1c1cccc2nonc12 (stereo not given) [Isradipine] (20 µM) | 0.941 | 1.06 | 0.997 | 1.22 | 1.09 (inactive) | 0.944 (inactive) | 1.03 (inactive) | 1.04 (inactive) | 1.01 (inactive) | 0.991 (inactive) | 1 (inactive) | 1.01 (inactive)
13 | NS(=O)(=O)c1cc(C(=O)O)cc(N2CCCC2)c1Oc1ccccc1 [Piretanide] (20 µM) | 1.09 | 0.987 | 0.997 | 0.955 | 1.01 (inactive) | 1.11 (inactive) | 1.1 (inactive) | 0.974 (inactive) | 1.04 (inactive) | 1.06 (inactive) | 1.08 (inactive) | 1.23 (inactive)
14 | Cc1cc(=O)n(-c2ccccc2)n1C [Antipyrine] (20 µM) | 1.04 | 0.959 | 1.03 | 0.869 | 0.98 (inactive) | 1.03 (inactive) | 1.01 (inactive) | 0.999 (inactive) | 1 (inactive) | 1.01 (inactive) | 0.999 (inactive) | 1.02 (inactive)
15 | CN1CCCC(n2nc(Cc3ccc(Cl)cc3)c3ccccc3c2=O)CC1 (stereo not given) [Azelastine hydrochloride] (20 µM) | 1.05 | 1.05 | 0.95 | 0.57 | 1.13 (inactive) | 0.963 (inactive) | 0.943 (inactive) | 1.03 (inactive) | 1.03 (inactive) | 1.01 (inactive) | 0.976 (inactive) | 0.937 (inactive)
16 | CC(CN(C)C)C(C)(O)Cc1ccc(Cl)cc1 (stereo not given) [Clobutinol hydrochloride] (20 µM) | 0.926 | 1.01 | 1.02 | 1.26 | 1.03 (inactive) | 1.02 (inactive) | 0.975 (inactive) | 0.975 (inactive) | 0.997 (inactive) | 0.965 (inactive) | 0.988 (inactive) | 0.988 (inactive)
17 | CCN(CC)CCOC(=O)C(c1ccccc1)C1CCCCC1 (stereo not given) [Drofenine hydrochloride] (20 µM) | 0.967 | 0.977 | 1 | 0.939 | 1.03 (inactive) | 0.99 (inactive) | 0.866 (inactive) | 1.06 (inactive) | 1.01 (inactive) | 1.04 (inactive) | 0.992 (inactive) | 0.921 (inactive)
18 | COc1ccc([C@@H]2Sc3ccccc3N(CCN(C)C)C(=O)[C@@H]2OC(C)=O)cc1 [Diltiazem hydrochloride] (20 µM) | 1.13 | 1.02 | 0.994 | 1.01 | 1.07 (inactive) | 1.03 (inactive) | 1.01 (inactive) | 0.982 (inactive) | 1.02 (inactive) | 0.985 (inactive) | 0.993 (inactive) | 0.971 (inactive)
19 | COc1cccc2c1C(=O)c1c(O)c3c(c(O)c1C2=O)C[C@@](O)(C(=O)CO)C[C@@H]3O[C@H]1C[C@H](N)[C@@H](O)[C@H](C)O1 [Epirubicin hydrochloride] (20 µM) | 0.607 | 0.0185 | 0 | 0.386 | 1.01 (inactive) | 0.953 (inactive) | 0.966 (inactive) | 1.07 (inactive) | 0.998 (inactive) | 1.04 (inactive) | 1.02 (inactive) | 0.934 (inactive)
20 | C#C[C@]1(O)CC[C@H]2[C@@H]3CCC4=CC(=O)CC[C@@H]4[C@H]3CC[C@@]21C [Norethindrone] (20 µM) | 1.09 | 0.973 | 1 | 1.22 | 1.11 (inactive) | 1.01 (inactive) | 1.03 (inactive) | 0.962 (inactive) | 1.03 (inactive) | 0.98 (inactive) | 0.989 (inactive) | 1.04 (inactive)
21 | CC(C)(C)NC[C@H](O)COc1cccc2c1CCCC2=O [(-) Levobunolol hydrochloride] (20 µM) | 0.999 | 0.973 | 0.98 | 0.872 | 1.06 (inactive) | 1 (inactive) | 0.916 (inactive) | 1.04 (inactive) | 1.03 (inactive) | 0.996 (inactive) | 1 (inactive) | 0.866 (inactive)
22 | O=C(c1ccc(F)cc1)C1CCN(CCn2c(=O)[nH]c3ccccc3c2=O)CC1 [Ketanserin tartrate hydrate] (20 µM) | 1.21 | 0.974 | 1.02 | 1.06 | 1.05 (inactive) | 1.18 (inactive) | 1.01 (inactive) | 1.03 (inactive) | 1.02 (inactive) | 0.963 (inactive) | 1.02 (inactive) | 1.02 (inactive)
23 | CN1CCN(c2c(F)cc3c(=O)c(C(=O)O)cn4c3c2OCN4C)CC1 [Marbofloxacin] (20 µM) | 0.0155 | 0.0185 | 0.139 | 1.36 | 0.107 (active) | 0.0554 (active) | 0.992 (inactive) | 0.616 (active) | 0.607 (active) | 0.231 (active) | 0.932 (inactive) | 1.04 (inactive)
24 | N[C@@H](Cc1c[nH]c2ccccc12)C(=O)O [L-Tryptophan] (20 µM) | 1.02 | 0.993 | 0.989 | 1.19 | 1.02 (inactive) | 1.04 (inactive) | 1.05 (inactive) | 0.985 (inactive) | 0.995 (inactive) | 1.03 (inactive) | 0.993 (inactive) | 1.08 (inactive)
25 | CCOC(=O)[N-]c1c[n+](N2CCOCC2)no1 [Molsidomine] (20 µM) | 0.839 | 1.04 | 0.98 | 0.196 | 1.03 (inactive) | 1.19 (inactive) | 0.153 (active) | 0.994 (inactive) | 1.02 (inactive) | 0.951 (inactive) | 1 (inactive) | 0.14 (active)
